Assay results taken from the supplement of paper PMC10646978.
± gives the standard deviation.

Assays:
Conditions in all cases: modulator concentration 10 µM
[1] = test system: RAW-Dual (murine macrophage reporter line); assay: NF-kB reporter (SEAP) activity fold change vs agonist alone; higher = enhanced NF-kB activity
Procedure, shortened: (§1)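 Overnight stimulation with a PRR agonist followed pre-incubation for 1 hour at 37 °C with compound at 10 μM final. This was done in RAW-Dual murine macrophage reporter cells seeded at 50 000 per well in 384-well plates. NF-κB (SEAP, QUANTI-Blue absorbance at 620 nm) and IRF (Lucia luciferase, QUANTI-Luc luminescence) were read from the supernatant. Each reporter's fold change relative to the mean agonist-only control on the same plate was averaged over replicate plates.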

[2] = test system: RAW-Dual (murine macrophage reporter line); assay: IRF reporter (Lucia luciferase) activity fold change vs agonist alone; higher = enhanced IRF activity
Procedure, shortened: as §1

[3] = test system: RAW-Dual (murine macrophage reporter line); assay: viability score (confluency relative to resting cells, overnight) (fraction); higher = more viable, active = viable (0.7 or more)
Procedure, shortened: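 RAW-Dual macrophages in 384-well plates were incubated overnight with compound, final concentration 10 μM. Confluency images from IncuCyte were processed in IncuCyte software into two masks covering all imaged wells. The viability score is each well's confluency relative to resting cells, and a compound met the cutoff when both masks exceeded 70% of resting cells.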

[4] = agonist: CpG ODN 1826 0.5 ug/mL

SMILES	NF-kB reporter [1, 4]	NF-kB reporter ([1]; agonist: LPS 0.1 ug/mL)	NF-kB reporter ([1]; agonist: MPLA […])	IRF reporter ([2]; agonist: 3'3'-cGAMP 10 ug/mL)	IRF reporter ([2]; agonist: LPS 0.1 ug/mL)	IRF reporter ([2]; agonist: MPLA […])	viability score [3]
O=C(O)c1cc([N+](=O)[O-])c(Nc2cccc3ccccc23)c([N+](=O)[O-])c1	0.879 ± 0.05	1.05 ± 0.068	0.888 ± 0.074	0.965 ± 0.057	1.31 ± 0.12	1.13 ± 0.22	1.01 (active)
CCOc1ccc(Nc2oc(-c3ccc(COc4ccc(C)cc4)o3)nc2C#N)cc1	1.03 ± 0.082	0.717 ± 0.089	1.04 ± 0.099	0.998 ± 0.035	1.41 ± 0.24	1.67 ± 0.41	0.832 (active)
CC(Sc1ccc(Cl)cc1)C(=O)NCc1cccnc1 (stereo unspecified)	1.07 ± 0.09	0.846 ± 0.065	1.08 ± 0.2	0.846 ± 0.031	0.905 ± 0.058	0.741 ± 0.14	0.992 (active)
O=C(CSc1nc(-c2ccccc2)c(-c2ccccc2)o1)N1CCOCC1	1.03 ± 0.081	1.02 ± 0.079	0.903 ± 0.054	0.954 ± 0.045	1.31 ± 0.11	1.2 ± 0.12	0.996 (active)
COc1ccc2ncc(S(=O)(=O)c3ccccc3)c(N3CCN(c4ccccc4)CC3)c2c1	0.611 ± 0.034	0.924 ± 0.068	1.14 ± 0.13	1.05 ± 0.036	1.4 ± 0.16	1.13 ± 0.14	0.981 (active)
COC1CCN(C2CCN(S(=O)(=O)c3ccccc3)CC2)CC1	0.839 ± 0.077	1.01 ± 0.082	0.977 ± 0.062	0.981 ± 0.065	1.08 ± 0.14	1.03 ± 0.23	1.01 (active)
O=C(Nc1cc(C(F)(F)F)cc(C(F)(F)F)c1)c1cc2ccccc2o1	0.961 ± 0.082	1.05 ± 0.08	0.952 ± 0.12	0.953 ± 0.042	1.32 ± 0.25	1.03 ± 0.29	1.01 (active)
O=C(c1cc2ccccc2o1)N1CC(N2C(=O)CCC2=O)C1	0.894 ± 0.054	0.957 ± 0.076	1.05 ± 0.066	1.03 ± 0.055	1.32 ± 0.26	1.44 ± 0.38	0.985 (active)
COc1ccc(CN2CCN(C(c3ccc(F)cc3)c3ccc(F)cc3)CC2)c(OC)c1OC.Cl.Cl	0.742 ± 0.032	0.927 ± 0.084	0.916 ± 0.049	0.604 ± 0.038	1.02 ± 0.24	1.17 ± 0.47	0.985 (active)
CNc1nc(Nc2ccc(C)c(C)c2)c2nccnc2n1	0.992 ± 0.063	1.03 ± 0.092	1.09 ± 0.09	0.992 ± 0.069	1.01 ± 0.19	1.22 ± 0.42	0.929 (active)
Br.COc1ccc2c3c1OC1CC(O)C=CC31CCN(C)C2 (stereo unspecified)	1.06 ± 0.082	0.892 ± 0.095	1.04 ± 0.1	1 ± 0.04	1.34 ± 0.18	1.43 ± 0.27	0.999 (active)
CO[C@@]1(NC(=O)CSCC#N)C(=O)N2C(C(=O)[O-])=C(CSc3nnnn3C)CS[C@@H]21 [Prestw-700]	0.993 ± 0.095	1.02 ± 0.088	0.927 ± 0.063	1 ± 0.033	1.47 ± 0.13	1.24 ± 0.12	0.997 (active)
CCS(=O)(=O)N1N=C(c2ccc(NS(C)(=O)=O)cc2)CC1c1ccccc1 (stereo unspecified)	0.947 ± 0.073	0.998 ± 0.078	1.12 ± 0.12	0.963 ± 0.034	1.29 ± 0.15	1.4 ± 0.23	1.02 (active)
CC1(C)Cc2c(sc3nc(SCC(N)=O)n(CCc4ccccc4)c(=O)c23)CO1	0.815 ± 0.07	0.814 ± 0.054	0.927 ± 0.1	1.02 ± 0.054	1.24 ± 0.084	1.3 ± 0.11	1.01 (active)
O=c1ncnc2[nH][nH]cc1-2	0.832 ± 0.071	0.865 ± 0.043	1.13 ± 0.13	0.979 ± 0.059	1.17 ± 0.07	1.31 ± 0.15	1.02 (active)
CC(=O)N1CCC(Cn2ccc3cccnc32)CC1	1.04 ± 0.078	1.02 ± 0.11	0.996 ± 0.048	0.949 ± 0.035	0.957 ± 0.056	1.02 ± 0.11	0.994 (active)
Clc1ccc2c(c1)C(N1CCNCC1)=Nc1ccccc1O2	0.996 ± 0.26	1.02 ± 0.066	0.969 ± 0.07	0.893 ± 0.03	1.2 ± 0.25	1.28 ± 0.13	0.637 (inactive)
Cn1c(=O)cc(N2CCC[C@@H](N)C2)n(Cc2ccccc2C#N)c1=O	1.19 ± 0.25	1.25 ± 0.28	2.23 ± 1.3	0.958 ± 0.031	1.3 ± 0.35	1.33 ± 0.26	0.99 (active)
